D1 antagonist = antagonists of human D1 dopamine receptor; 3.2% of 360,000 active; activity change, negative = inhibition, % at 10 µM; HEK293 TREx D1 cells, calcium flux, dopamine EC80; hits give low values; P21728; AID 504652; in the data active = activity change below about -30%; note: % is set by controls: 0 for no effect and ±100 for the full control effect
Target sequence (P21728 whole entry, looked up): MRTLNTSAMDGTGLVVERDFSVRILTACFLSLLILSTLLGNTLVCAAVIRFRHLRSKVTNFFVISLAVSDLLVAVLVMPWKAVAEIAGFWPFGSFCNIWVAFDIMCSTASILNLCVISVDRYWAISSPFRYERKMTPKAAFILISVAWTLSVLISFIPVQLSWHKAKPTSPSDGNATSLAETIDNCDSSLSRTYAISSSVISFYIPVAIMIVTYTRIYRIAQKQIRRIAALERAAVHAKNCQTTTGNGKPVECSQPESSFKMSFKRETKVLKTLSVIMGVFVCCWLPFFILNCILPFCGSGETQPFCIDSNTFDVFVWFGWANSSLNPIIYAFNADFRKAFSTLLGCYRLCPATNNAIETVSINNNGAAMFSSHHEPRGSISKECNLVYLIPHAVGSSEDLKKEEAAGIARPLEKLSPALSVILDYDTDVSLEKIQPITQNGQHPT
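Using tetracycline-induced force-coupled D1 Hek293 cells and a calcium dye, signals were followed for 180 s after compound, then for 180 s after EC80 dopamine, to detect inhibitors.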
DRD3 antagonist = blocks the human D3 dopamine receptor; 2.5% of 360,000 active; max response, negative = inhibition, %; D3R cells, DiscoveRx beta-arrestin luminescence, antagonist mode; hits give low values; AID 652054; in the data active = max response below about -50%; inconclusive = no clear call, values can overlap the other calls; note: % is set by controls: 0 for no effect and ±100 for the full control effect
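Cells plated overnight at 1500 cells/well, then exposed to library compounds with dopamine controls for 90 minutes at 37 degrees C. DiscoveRx reagent added for 30–60 minutes at room temperature; luminescence read, quantitative HTS format.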
Chronic BCR inh = blocks chronic active B-cell receptor signaling; ABC-DLBCL IkBa-CBG/CBR reporter, luminescence ratio, 4 h; Potency, µM (highest dose often 46.1 µM), inactives show at the highest dose activity change, negative = inhibition, actives largely listed as inhibitors; 0.05% of 340,000 active; AID 493014; active = well fitted inhibition curve with a large enough effect in the signal ratio, with a control signal flat, not every such curve was filed as active; inconclusive = small, poorly fitted or top-dose-only effect, or effect the other way, or a change in a side signal; the % refers to the signal ratio;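 note: potency is the fitted concentration of half-maximal effect; plate controls were basal doxycycline-induced cells for no effect and cells given 10 µM MG132 for full effect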
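Doxycycline induced both beetle luciferases in TMD8 lymphoma cells; IKK-driven degradation limits the IkappaBalpha-fused green signal, while red luminescence normalises for cell number and nonspecific effects. Compounds tested up to 46 uM, 4 hrs.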
D1 ag = agonists of human D1 dopamine receptor; activation, % at 2 µM; HEK293 T-REx D1 cells, calcium flux, agonist mode; AID 504660; 1% of 360,000 active; in the data active = activation above about 30%; note: 0% is about no effect
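Inducible HEK293 T-REx D1 cells, force-coupled to calcium signalling, were plated at 4000 cells/well with tetracycline and held overnight at 30 C. After no-wash calcium dye loading, compound-evoked calcium rise over 180 s flagged agonists.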
DRD3 agonist = agonists of human D3 dopamine receptor; P35462; max activation, %; AID 652048; D3R DiscoveRx beta-arrestin cells, luminescence, 90 min; 0.58% of 410,000 active; in the data active = max activation above about 30%; note: 0% is about no effect
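Agonist-mode cell screen: cells plated at 1500/well and incubated overnight at 37 °C, then exposed to library compounds for 90 min at 37 °C. Detection reagent was added for 30–60 min at room temperature, and luminescence was read.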
D1 potentiator = enhances dopamine response at the human D1 receptor; P21728; HEK293 TREx D1 cells, calcium flux, dopamine EC20 potentiation; potentiation, % at 10 µM; 0.036% of 360,000 active; AID 504651; in the data active = potentiation above about 30%; note: 0% is about no effect
Active calls of the source: *; ? = inconclusive; / = no result given; ! = not active in a repeat. Shown are actives, neighbours in structure and some others; about 6% of the full set was active somewhere.

SMILES	D1 antagonist	DRD3 antagonist	Chronic BCR inh	D1 ag	DRD3 agonist	D1 potentiator
O=[N+]([O-])c1ccc(Sc2ccccn2)nc1	-67.6*	-1.6	-19.5%	1.6	1.8	5.7
CCCCCCn1nc(C(=O)OCC(=O)c2c(N)n(C)c(=O)n(C)c2=O)c2ccccc2c1=O	15.1	71.0	2.1%	5.6	32.0*	5.0
COCCN1Cc2cccc(C(=O)N3CCN(c4cc(C)ccc4C)CC3)c2C1=O	10.0	3.0	8.2%	-1.2	1.6	/
CCCCCCCCNCCS(=O)(=O)NCc1ccc(OC)cc1	/	-63.1*	/	/	-24.2	/
Cc1[nH]c2ccccc2c1C(=O)C(=O)N1CC=C(c2ccccc2)CC1	-37.4*	10.3	?	24.5	1.7	-2.0
Cc1cc2[nH]c3c(=O)n(Cc4ccccc4F)ncc3c2s1	-71.6*!	/	/	0.3	/	-3.5
Cc1cc(=O)[nH]c(SCC(=O)Nc2ccc3c(c2)OCCO3)n1	6.3	8.6	?	0.9	3.9	3.4
CSc1cccc(NC(=S)N(CCCN2CCCC(C)C2)Cc2cccs2)c1 (configuration not stated)	18.8	-103.6*	?	4.9	-14.0	-15.6
CCc1ccccc1NC(=O)c1ccc2c(c1)N(Cc1cc(C)ccc1C)C(=O)c1ccccc1S2(=O)=O	-18.4	/	/	4.4	-2.0	3.9
Cc1[nH]n2c(=O)c(C#N)c(-c3ccccc3)nc2c1-c1ccccc1	-10.5	-59.9*	8.0%	1.7	0.2	2.0
Nc1ccc(/C=C/C(=O)c2cccs2)cc1	-12.3	9.8	?	81.5*	9.4	-7.0
CC(C)CC1Nc2ncnc(N3CCN(c4ccccn4)CC3)c2N(Cc2ccc(Br)cc2)C1=O (configuration not stated)	2.3	-99.1*!	-3.2%	3.1	-45.2	-1.3
O=C(Nc1ccc(N2CCOCC2)cc1N1CCOCC1)c1ccc(Cl)cc1	-13.6	-23.1	3.1%	2.5	-6.5	3.1
Cc1ccc(S(=O)(=O)N2CCN(c3ncnc4sccc34)CC2)cc1C	-15.1	28.6	?	8.5	2.3	-6.1
CC(=O)Nc1ccc(S(=O)(=O)N2CCN=C2SCc2ccc([N+](=O)[O-])cc2)cc1	-65.0*	-17.6	0.9%	18.4	-31.3	-8.7
COc1ccc(N(Cc2nnc3n2CCCCC3)C(=O)Nc2ccc(Cl)cc2)cc1Cl	-11.2	/	/	1.2	-1.7	-2.6
Cc1ccc(Cl)cc1N1CCN(C(=O)c2c(C)oc3ncnc(N4CCOCC4)c23)CC1	8.7	/	/	3.6	-4.9	6.3
Nc1[nH]c(C(=O)c2ccccc2)c(-c2ccc(Cl)cc2Cl)c1C(=O)c1ccc(Br)cc1	/	-10.1	/	/	1.0	/
COc1cc(OC)cc(C(=O)NC(C(=O)NNC(=O)c2ccc(C)cc2)C(C)C)c1 (configuration not stated)	14.8	-16.2	?	1.4	-8.7	5.0
CN1CCN(C2=Nc3cc(F)ccc3Cc3ccccc32)CC1	-84.5*	/	1.9%	8.5	-21.1	-3.1
O=C1/C(=C/c2ccc(O)c(O)c2)SC(=S)N1Nc1ccccc1	9.2	-6.4	21.3%	48.0*	11.5	-4.3
CCCCC(c1nnnn1CCOC)N1CCN(CC)CC1 (configuration not stated)	-3.6	-68.0*	5.3%	0.1	-14.2	-3.1
CC(Nc1cccc2ccccc12)C(=O)N/N=C/c1ccc([N+](=O)[O-])cc1 (configuration not stated)	-29.0	-18.3	?	0.8	9.2	-12.6
Cc1cc(N2CCCCC2)nc2ccc(NC(=O)/C=C/c3ccc(OCCC(C)C)cc3)cc12	4.5	/	/	-0.2	3.3	0.1
COc1ccc(CN2CCN(c3ccccc3OC)CC2)cc1OC	14.6	-77.2*	-1.0%	-1.2	-31.3	-6.8
SMILES	D1 antagonist	DRD3 antagonist	Chronic BCR inh	D1 ag	DRD3 agonist	D1 potentiator
NC(N)=Nc1cc2ccccc2c2ccccc12	-69.9*	/	?	-0.1	/	-7.9
N#Cc1ccc(NC(=O)Nc2ccc(Cl)cc2)cc1	-41.3*	9.6	?	31.0*	3.5	-10.8
COc1cc(C2CC(=O)Nc3c2c(=O)[nH]c2nc4ccccc4n32)ccc1O (configuration not stated)	-48.8*	/	/	0.1	-6.6	-4.5
CCN(CC)C(=O)c1cccc(-c2csc(C(C)(NC(C)=O)c3ccc(OC)cc3)n2)c1 (configuration not stated)	/	18.1	/	/	8.4	/
CCCCC(O)C(=O)Nc1cc(C(F)(F)F)ccc1Cl (configuration not stated)	-17.6	/	/	2.3	/	-0.1
Nc1ccn(C(C=O)CC(C=O)CO)c(=O)n1 (configuration not stated)	/	0.0	/	/	-6.0	/
Cc1cc(Cl)ccc1NC(=O)CN1CCC(C(O)(c2ccccc2)c2ccccc2)CC1	-11.0	-62.1*	21.2%	3.0	-7.3	4.2
CCCCNC(=O)C(NC(=O)Cc1cc(OC)cc(OC)c1)C(=O)c1ccccc1 (configuration not stated)	/	0.7	/	/	0.6	/
CCC(=O)/C=C1\Sc2ccc(OC)cc2N1CC	-7.7	8.3	-2.6%	3.4	-0.7	-2.2
O=C(Nc1ccc(F)cc1)C(CCc1ccccc1)N1CCN(c2cccc(C(F)(F)F)n2)CC1 (configuration not stated)	/	-9.3	/	/	-3.8	/
N#CC1CC(c2ccc([N+](=O)[O-])cc2)=NN1c1ccc([N+](=O)[O-])cc1 (configuration not stated)	19.0	-17.2	-1.2%	34.3*	0.0	-4.0
C[C@@H]1[C@H](O)[C@@H](C)/C=C/C=C\C=C\C=C\C=C\C=C\C=C\[C@H](O[C@@H]2O[C@H](C)[C@@H](O)[C@H](N)[C@@H]2O)C[C@@H]2O[C@](O)(C[C@@H](O)C[C@@H](O)[C@H](O)CC[C@@H](O)C[C@@H](O)CC(=O)O[C@H]1C)C[C@H](O)[C@H]2C(=O)O (stereo in doubt)	/	/	/	/	-14.1	/
Cc1ccc(C)c(CN2C(=O)c3ccccc3S(=O)(=O)c3ccc(C(=O)NCCCN4CCCC(C)C4)cc32)c1 (configuration not stated)	-0.9	/	/	20.1	-19.4	-2.9
CC(C)(C)c1ccc(CC(=O)N2CCC2(C)C(=O)NS(=O)(=O)c2ccc(F)cc2F)cc1 (configuration not stated)	/	2.4	/	/	0.4	/
O=C(NCCc1ccc2c(c1)OCCO2)c1cc(S(=O)(=O)N2CCCC2)ccc1Cl	-31.6*	2.7	?	16.5	5.3	-6.3
Cc1ccc(-n2c(SCC(=O)NCc3ccccc3)nc3n[nH]c(C)c3c2=N)cc1Cl	0.8	/	-6.9%	5.8	-9.3	-8.8
CCOC(=O)C1=C(N)n2c(s/c(=C/c3ccco3)c2=O)=C(C(=O)OC)C1c1ccco1 (configuration not stated)	-1.0	-30.0	-21.0%	50.3*	-6.8	2.5
COc1cccc(S(=O)(=O)Nc2ccc3c(c2)[C@H]2C[C@H](CC(=O)N[C@@H](C)c4ccccc4)O[C@H](CO)[C@H]2O3)c1	/	-1.5	/	/	4.1	/
Cc1ccc(CCNC(=O)CCCn2c(=O)c3cccn3c3ccc(F)cc32)cc1	2.6	/	/	0.7	-1.9	-1.1
CN1CCN(S(=O)(=O)c2ccc(NC(=O)c3cccs3)cc2)CC1	5.0	-26.9	/	1.1	-2.4	-3.4
CC(C)c1ccc(OC(=O)c2cc(-c3ccccc3)on2)cc1	-23.0	/	/	17.6	8.3	-1.4
